FAS TE block: blocks the thioesterase domain of human fatty acid synthase; P49327; actives 0.67% (n = 360,000); recombinant FAS-TE, OMFH fluorogenic substrate, fluorescence endpoint; inhibition, % at 15 µM;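 active = compounds whose normalised, plate-corrected inhibition of enzyme fluorescence in the single-dose primary screen is 50% or more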;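 note: 0% = DMSO with enzyme and 100% = substrate without enzyme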
Target sequence (P49327 whole entry, looked up, the tested form may be a part): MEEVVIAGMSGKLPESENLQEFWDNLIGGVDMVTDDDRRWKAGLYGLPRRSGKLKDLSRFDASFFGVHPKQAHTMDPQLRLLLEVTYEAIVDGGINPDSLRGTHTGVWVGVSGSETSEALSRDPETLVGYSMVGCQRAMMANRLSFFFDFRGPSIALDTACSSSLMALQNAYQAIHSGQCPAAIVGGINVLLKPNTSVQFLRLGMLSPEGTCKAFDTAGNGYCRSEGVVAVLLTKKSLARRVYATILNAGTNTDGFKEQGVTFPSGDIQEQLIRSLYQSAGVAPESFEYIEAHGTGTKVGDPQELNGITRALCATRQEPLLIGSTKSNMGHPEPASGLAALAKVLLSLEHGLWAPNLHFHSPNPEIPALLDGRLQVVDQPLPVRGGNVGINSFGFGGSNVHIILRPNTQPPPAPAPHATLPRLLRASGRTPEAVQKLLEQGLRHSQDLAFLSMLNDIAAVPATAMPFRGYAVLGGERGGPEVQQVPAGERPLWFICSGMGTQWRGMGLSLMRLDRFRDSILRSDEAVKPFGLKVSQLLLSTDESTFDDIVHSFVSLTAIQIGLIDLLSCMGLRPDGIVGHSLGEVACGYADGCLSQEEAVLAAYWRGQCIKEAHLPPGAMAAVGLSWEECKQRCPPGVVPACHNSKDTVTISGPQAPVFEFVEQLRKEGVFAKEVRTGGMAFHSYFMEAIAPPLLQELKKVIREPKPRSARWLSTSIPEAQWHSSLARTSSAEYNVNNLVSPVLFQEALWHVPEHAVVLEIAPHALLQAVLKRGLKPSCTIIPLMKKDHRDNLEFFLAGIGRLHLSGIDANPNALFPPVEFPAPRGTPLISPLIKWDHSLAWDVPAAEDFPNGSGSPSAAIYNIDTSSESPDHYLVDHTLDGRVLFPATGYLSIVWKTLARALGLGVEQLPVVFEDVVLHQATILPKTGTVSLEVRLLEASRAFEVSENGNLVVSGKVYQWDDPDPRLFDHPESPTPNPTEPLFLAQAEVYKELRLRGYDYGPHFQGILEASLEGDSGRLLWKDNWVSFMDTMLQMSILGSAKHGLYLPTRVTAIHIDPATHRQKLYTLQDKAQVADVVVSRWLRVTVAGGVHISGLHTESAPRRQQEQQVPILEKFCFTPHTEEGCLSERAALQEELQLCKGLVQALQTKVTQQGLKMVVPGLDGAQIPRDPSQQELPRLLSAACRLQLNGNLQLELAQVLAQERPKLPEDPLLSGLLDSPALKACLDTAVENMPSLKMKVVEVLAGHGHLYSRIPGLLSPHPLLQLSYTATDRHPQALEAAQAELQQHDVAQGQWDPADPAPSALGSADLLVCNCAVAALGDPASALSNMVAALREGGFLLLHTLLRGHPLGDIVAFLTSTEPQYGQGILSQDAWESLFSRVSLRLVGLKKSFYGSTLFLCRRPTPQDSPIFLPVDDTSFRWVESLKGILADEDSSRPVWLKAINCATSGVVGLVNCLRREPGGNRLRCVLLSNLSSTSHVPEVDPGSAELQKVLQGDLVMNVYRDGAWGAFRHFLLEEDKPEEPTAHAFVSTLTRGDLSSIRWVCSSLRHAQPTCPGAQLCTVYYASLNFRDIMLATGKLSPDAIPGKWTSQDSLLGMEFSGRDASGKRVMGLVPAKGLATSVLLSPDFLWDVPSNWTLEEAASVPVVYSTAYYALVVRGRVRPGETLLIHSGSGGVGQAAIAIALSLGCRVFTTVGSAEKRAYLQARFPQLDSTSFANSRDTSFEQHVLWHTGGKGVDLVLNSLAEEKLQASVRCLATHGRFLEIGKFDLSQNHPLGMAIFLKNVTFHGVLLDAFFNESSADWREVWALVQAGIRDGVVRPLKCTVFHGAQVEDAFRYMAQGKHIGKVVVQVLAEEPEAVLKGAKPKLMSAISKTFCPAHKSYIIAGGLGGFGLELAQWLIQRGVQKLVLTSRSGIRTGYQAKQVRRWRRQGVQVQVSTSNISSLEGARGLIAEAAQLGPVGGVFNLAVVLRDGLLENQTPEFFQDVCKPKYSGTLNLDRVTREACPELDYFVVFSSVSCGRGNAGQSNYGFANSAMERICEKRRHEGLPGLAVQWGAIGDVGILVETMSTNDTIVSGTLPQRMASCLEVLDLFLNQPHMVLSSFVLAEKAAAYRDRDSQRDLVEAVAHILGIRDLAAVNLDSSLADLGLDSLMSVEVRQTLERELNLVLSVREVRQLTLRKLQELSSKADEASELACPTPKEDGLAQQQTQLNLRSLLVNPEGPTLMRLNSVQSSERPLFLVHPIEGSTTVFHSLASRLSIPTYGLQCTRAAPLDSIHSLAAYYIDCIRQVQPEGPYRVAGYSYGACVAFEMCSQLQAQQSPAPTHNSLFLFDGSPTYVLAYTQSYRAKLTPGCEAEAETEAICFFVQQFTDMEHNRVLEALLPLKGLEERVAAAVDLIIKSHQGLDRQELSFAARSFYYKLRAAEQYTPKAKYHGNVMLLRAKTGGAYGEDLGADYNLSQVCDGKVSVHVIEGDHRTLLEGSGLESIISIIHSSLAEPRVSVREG
A3G deaminase: APOBEC3G (human) deaminase inhibition; AID 493012; recombinant A3G, ssDNA deamination FAM/TAMRA fluorescence; Q9HC16; inhibition, % at 20 µM; actives 0.28% (n = 330,000);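 active = inhibition of at least 40% at 20 µM, with no more than 30% in the related APOBEC3A deaminase screen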;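 note: plate controls were DMSO wells with A3G for no effect and wells lacking A3G enzyme for full effect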
GC-B act: GC-B (human) receptor activation; actives 0.11% (n = 370,000); P20594; activation, % at 10 µM; HEK293-GC-B cells, CNP EC30, cGMP TR-FRET; 0% at EC30 CNP, 100% saturating CNP;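 active = activation at 10 µM reaching about 35% in either raw or pattern-adjusted values, limit read from the data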
GC-A act: GC-A (human) enzyme activation. P16066. HEK293 GC-A cells, cGMP TR-FRET, EC30 ANP; 0% at EC30 ANP, 100% saturating ANP. activation, % at 10 µM. actives 0.14% (n = 370,000). AID 1671463; in the data active = activation above about 40%
APOBEC3A inh: human APOBEC3A DNA deaminase inhibition; recombinant A3A, FAM/TAMRA ssDNA deamination fluorescence; inhibition, % at 20 µM; actives 0.41% (n = 330,000); AID 493011;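 active = at least 40% inhibition at 20 µM here, with at most 30% in a related deaminase screen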;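 note: plate controls were A3A with DMSO for no effect and wells lacking A3A enzyme for full effect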
A3A conf: confirmation of human APOBEC3A DNA deaminase inhibitors | shares compounds with APOBEC3A inh | recombinant A3A, ssDNA deaminase UDG fluorescence assay | inhibition, % at 20 µM | actives 63% (n = 1,400);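 active = inhibition reaching a set limit, 80% of the first screen's cutoff, at 20 µM in any replicate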;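 note: plate controls were DMSO wells with A3A for no effect and wells lacking A3A enzyme for full effect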
UDG ctr A3A: UDG inhibition in APOBEC3A counter-screen; shares compounds with APOBEC3A inh; UDG counterscreen, FAM/TAMRA uracil oligo fluorescence; inhibition, % at 20 µM; 1,000 tested, under 10 active; call rule not given here
Starred values were filed as active, the others as inactive; . = not tested or not shown. This is a sample that favours compounds with a hit; in the whole collection about 1.4% have one here.

SMILES | FAS TE block | A3G deaminase | GC-B act | GC-A act | APOBEC3A inh | A3A conf | UDG ctr A3A
O=C(CCl)Nc1ccc(C(=O)NCC2COc3ccccc3O2)cc1 (stereo not drawn) | . | . | -1.0 | -2.1 | . | . | .
Cn1c(=O)c(C(=O)COC(=O)c2cc(-c3ccco3)nc3ccccc23)c(N)n(CC2CC2)c1=O | . | 28.0 | . | . | 46.9* | 31.6* | .
CCOC(=O)c1c(-c2ccc(C)o2)csc1NC(=O)CSc1nnc(C)s1 | 17.2 | -1.9 | 5.8 | 2.7 | -4.7 | . | .
COc1cc(/C=C/c2cc[n+](C)cc2)ccc1OCC(=O)Nc1ccccc1 | -7.5 | 7.6 | 2.2 | -1.0 | 65.8* | 78.6* | 3.3
COC(=O)Cc1nnn2c1[C@H](C)[C@@H](OC)c1ccc(C(F)(F)F)cc1-2 | . | . | 5.3 | 0.8 | . | . | .
O=C(NC1CCCCC1)N1CCC(c2nc3ccc(Cl)cc3[nH]2)CC1 | -0.4 | -2.8 | -9.2 | -7.3 | 40.0* | 0.2 | -1.4
O=C(CSc1ncn(-c2ccccc2)n1)Nc1ccc2c(c1)OCO2 | -1.6 | 12.0 | -1.3 | -0.2 | 46.3* | 11.2 | .
CCNC(=O)COC(=O)c1cc(-c2ccco2)nc2ccccc12 | -1.3 | 25.0 | 4.0 | 1.7 | 53.4* | 33.9* | -1.4
C=CCN=C1N[C@@H](c2ccccc2)C(C(=O)OC)=C(C)N1CC | -13.3 | 23.4 | . | . | 66.0* | 58.4* | 1.5
O=C1OC(c2ccccc2)c2ccccc21 (stereo not drawn) | 5.0 | 1.7 | 0.9 | 0.4 | 1.3 | . | .
CC(=O)Nc1cccc(C(=O)OCC(=O)Nc2c(C)nn(-c3ccccc3)c2C)c1 | -6.2 | 0.5 | 3.1 | 0.2 | 52.4* | 2.4 | .
CC[n+]1ccccc1/C=C1\Sc2ccc(C)cc2N1C | -6.3 | 23.9 | -6.6 | -5.2 | 53.7* | 84.0* | -3.1
CCOC(=O)CN1C(=O)N[C@@H](c2cccs2)C(C(=O)OC)=C1C | -3.8 | 3.2 | 4.0 | 4.6 | 0.7 | . | .
CC[N+]1(CC(O)COC2CC(C)CC(C)(C)C2)CCOCC1 (stereo not drawn) | -8.5 | 23.7 | 5.2 | -0.8 | 43.2* | 75.0* | -4.0
Cc1ccc(S(=O)(=O)ON2C(=O)c3cccc4cccc(c34)C2=O)cc1 | 26.5 | 0.7 | -0.6 | -4.0 | 1.3 | . | .
CC(=O)/C(C[N+]1(C)CCCCC1)=N\O | -7.8 | 21.4 | -1.4 | 5.3 | 41.0* | 82.1* | 5.1
Cn1c(-[n+]2c(-c3ccccc3)cc(-c3ccccc3)cc2-c2ccccc2)nc2cc([N+](=O)[O-])ccc21 | -9.6 | 9.1 | 0.5 | 9.4 | 45.6* | 55.9* | 0.3
O=C(/C=C/c1ccccc1)OCCCCN=C1NS(=O)(=O)c2ccccc21 | 1.7 | 2.1 | -6.8 | -7.4 | 83.1* | 2.7 | .
Cc1ccc(NC(=O)C2CCCN2C(=O)c2cccs2)c(C)c1 (stereo not drawn) | 1.6 | 17.2 | -0.8 | -0.6 | 51.1* | 59.2* | -0.7
COc1ccc(NC(=O)/C(C#N)=C\c2ccc(Br)o2)cc1 | -2.5 | 20.9 | -2.6 | -1.1 | 70.8* | 42.0* | -1.6
CCOC(=O)Cn1cc(CN2CCS(=O)(=O)N(Cc3ccc(C)cc3)C(C(=O)OC)C2)nn1 (stereo not drawn) | . | . | 2.8 | 1.1 | . | . | .
CCCCn1nc(NC(=O)COC)c2cc3ccc(C)cc3nc21 | -4.9 | 14.9 | . | . | 46.9* | 66.7* | 5.6
Cc1ccnc(Nc2nc(-c3ccccc3)cs2)c1 | 24.2 | -4.1 | -0.7 | 6.4 | -0.2 | . | .
Cn1c(=O)c(C(=O)COC(=O)c2cc(C3CC3)nc3ccccc23)c(N)n(Cc2ccccc2)c1=O | . | -2.8 | 3.9 | -1.4 | -2.0 | . | .
COc1ccc(NC(=O)c2cc(-c3ccco3)nc3ccccc23)cn1 | -2.9 | 14.4 | -0.8 | 5.3 | 52.3* | 45.0* | 2.3
SMILES | FAS TE block | A3G deaminase | GC-B act | GC-A act | APOBEC3A inh | A3A conf | UDG ctr A3A
COC(=O)C[C@@H]1CC[C@@H]2[C@@H](COc3ccc(NC(=O)Nc4ccc(F)cc4)cc3C(=O)N2C)O1 | . | . | -3.3 | -1.8 | . | . | .
COC(C(=O)Nc1ccc(Cl)cc1C)c1ccccc1 (stereo not drawn) | -12.8 | 12.0 | -0.7 | 3.5 | 52.5* | 11.6 | .
NC(=O)C[n+]1cccc2ccccc21 | -10.7 | 3.4 | 1.5 | 0.4 | 42.9* | 58.8* | 0.6
COc1ccccc1NC(=O)c1ccc(NC(=O)C2CC2)cc1 | -4.4 | . | -6.1 | -1.5 | . | . | .
COc1ccccc1-c1cc(C(F)(F)F)nc(N2CCCC2)n1 | 23.1 | -4.8 | -0.8 | -7.9 | -3.9 | . | .
CCOc1ccc(N(CC(=O)Nc2ccccc2)S(C)(=O)=O)cc1 | -5.6 | 9.1 | 2.4 | 0.7 | 42.7* | 63.8* | -3.7
O=C(/C=C/c1ccco1)N1CCN(S(=O)(=O)c2cccc([N+](=O)[O-])c2)CC1 | 0.7 | 23.3 | -5.1 | -0.1 | 65.0* | 61.9* | 4.0
CCOc1ccc(N(CC(=O)Nc2ccc(C)c(C)c2)S(C)(=O)=O)cc1 | 7.6 | 2.8 | 3.1 | 0.7 | 46.1* | 1.8 | .
CN(Cc1ccccc1)C1=CC(=[N+]2CCCCC2)CC(C)(C)C1 | -3.4 | 20.3 | 1.8 | 2.9 | 67.6* | 72.6* | -2.3
C/C(Cl)=C/Cn1c(NCCN(C)C)nc2c1c(=O)n(C)c(=O)n2C | -3.3 | -0.6 | 0.2 | 0.0 | -0.8 | . | .
Cc1ccnc(SCc2cc(=O)c(OC(=O)c3ccc(C)c([N+](=O)[O-])c3)co2)n1 | . | . | 2.0 | 2.2 | . | . | .
Cn1c(CC(=O)Nc2ccccc2F)nnc1SCC(=O)N1CCOCC1 | -7.3 | 6.5 | 10.6 | -0.6 | 40.3* | 28.8 | .
CCOc1ncccc1C(=O)OCc1ccccc1 | -5.5 | -0.5 | 1.0 | -5.2 | 0.8 | . | .
Cc1cc(-c2n[nH]c(=S)n2-c2ccccc2)nn1C | -11.0 | 16.2 | 3.6 | 4.7 | 0.8 | . | .
CN(Cc1ccccc1)C(=O)OCc1cn(Cc2cccc(F)c2)nn1 | . | . | 0.8 | -4.5 | . | . | .
CC(NC(=O)Cc1cccs1)c1ccccc1 (stereo not drawn) | -1.4 | -3.9 | 1.3 | 3.6 | -0.3 | . | .
Nc1c(C(=O)Nc2nc3ccccc3s2)sc2nc(-c3cccs3)ccc12 | -16.9 | -8.4 | . | . | -1.8 | . | .
CC(C)CN(C(=O)CCc1ccccc1Cl)c1c(N)n(Cc2ccccc2)c(=O)[nH]c1=O | -1.1 | -8.6 | 5.5 | 0.8 | 3.5 | . | .
Cc1ccc2c(c1)C1CN(C)CCC1N2CC(=O)N(C)c1ccccc1 (stereo not drawn) | -9.6 | 18.8 | -0.3 | 3.2 | 51.5* | 49.7* | -2.2

Bioassay records (PubChem BioAssay)
